Bioassay records (PubChem)
eLon inh: inhibits E. coli Lon protease; purified E. coli Lon protease, fluorescence polarization; AID 602123; P0A9M0; inhibition, % at 7.94 µM; actives 0.42% (n = 360,000); in the data active = inhibition above about 13%, passing the limit was not always enough;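 note: 0% = enzyme with probe and DMSO and 100% = no enzyme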
GLD-1 TGE inh: GLD-1-TGE RNA interaction inhibition (C. elegans). Q17339. purified GLD-1 + fluorescein TGE RNA, fluorescence polarization. inhibition, % at 5.96 µM. actives 0.44% (n = 320,000);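 active = percent inhibition above a per-plate cutoff, the plate mean of test compounds plus 3 SD, cut at about 30% in these data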;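 note: 0% = DMSO wells with GLD-1 and probe and 100% = wells lacking GLD-1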
Bcl-xL primary: inhibitors of human Bcl-xL; inhibition, % at 10.9 µM; GST-Bcl-xL / FITC-Bim BH3 peptide fluorescence polarization; actives 0.7% (n = 320,000); AID 2129;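 active = inhibition above the mean of all tested compounds plus 3 SD, cutoff set per campaign, cut at about 30% in these data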;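 note: 0% = DMSO wells and 100% = unlabeled Bim-BH3 peptide competitor; inhibitors lower millipolarization by displacing the labeled peptide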
Target sequence (Q07817 whole entry, looked up): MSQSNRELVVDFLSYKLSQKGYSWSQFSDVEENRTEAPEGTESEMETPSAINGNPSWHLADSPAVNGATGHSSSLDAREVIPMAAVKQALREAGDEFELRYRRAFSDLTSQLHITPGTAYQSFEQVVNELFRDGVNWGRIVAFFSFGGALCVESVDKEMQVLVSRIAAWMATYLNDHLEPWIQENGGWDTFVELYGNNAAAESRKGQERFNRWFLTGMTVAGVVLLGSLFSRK
MCL1 BIM primary: disrupts human MCL1 binding to BIM-BH3 peptide; Q07820; GST-MCL1 / FITC-Bim-BH3 fluorescence polarization; inhibition, % at 10.9 µM; actives 0.68% (n = 320,000); AID 2057;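 active = inhibition above the mean inhibition of all tested compounds plus 3 SD, set per campaign, cut at about 40% in these data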;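 note: 0% = DMSO wells and 100% = unlabeled Bim-BH3 peptide control; higher means more loss of mP so more displacement of Bim peptide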
Target sequence (Q07820 whole entry, looked up): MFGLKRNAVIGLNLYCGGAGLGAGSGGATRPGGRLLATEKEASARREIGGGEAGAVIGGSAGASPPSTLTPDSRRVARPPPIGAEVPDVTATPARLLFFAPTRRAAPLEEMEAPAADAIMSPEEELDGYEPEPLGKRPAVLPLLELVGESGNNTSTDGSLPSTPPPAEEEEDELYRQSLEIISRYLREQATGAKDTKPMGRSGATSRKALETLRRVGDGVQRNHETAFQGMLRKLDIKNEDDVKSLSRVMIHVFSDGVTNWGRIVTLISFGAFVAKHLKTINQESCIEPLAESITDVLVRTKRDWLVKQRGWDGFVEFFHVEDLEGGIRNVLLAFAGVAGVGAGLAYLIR
Keap1-Nrf2 PPI: disrupts human Keap1 binding to Nrf2 peptide; Q14145; inhibition, % at 9.4 µM; Keap1 Kelch-Nrf2 peptide fluorescence polarization, 1536-well; actives 0.15% (n = 340,000); in the data active = inhibition above about 12%;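 note: human Keap1 Kelch domain with fluorescein labeled Nrf2 9mer peptide probe; 0% = neutral control wells and 100% = peptide positive control; higher means more block of Keap1 binding to Nrf2 peptide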
LANA DNA inh: KSHV C-LANA DNA binding inhibition | MBP-C-LANA/FAM-LBS DNA binding, fluorescence polarization | inhibition, % at 9 µM | actives 0.078% (n = 340,000);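 active = highest replicate inhibition at or above 60% at 9 µM, even if other replicates fall short; inactive = all replicates below 60% inhibition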;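 note: 0% = neutral control wells and 100% = 4 µM acridine orange control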
Bcl-xL conf: Bcl-xL (human) inhibition, MCL1 counter-screen confirmation; shares compounds with MCL1 BIM primary; GST-Bcl-xL / FITC-Bim BH3 peptide FP binding; inhibition, % at 10.9 µM; actives 54% (n = 1,700); AID 2166;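 active = inhibition above a cutoff equal to the mean inhibition of all tested compounds plus 3 SD, cut at about 30% in these data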;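 note: 0% = DMSO wells and 100% = unlabeled Bim BH3 control peptide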
MCL1 inh confirm: confirmation of human MCL1 and BIM-BH3 interaction inhibitors. shares compounds with MCL1 BIM primary. inhibition, % at 10.9 µM. actives 61% (n = 1,700). GST-MCL1 / FITC-Bim-BH3 fluorescence polarization;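 active = inhibition above the average of all tested compounds plus 3 SD, cut at about 40% in these data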;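 note: 0% = DMSO wells and 100% = unlabeled Bim-BH3 control peptide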
An asterisk follows results filed as active; i = inactive; ? = inconclusive; . = no result shown; + = active, no number; ! = not active in a repeat. Rows were chosen to be rich in hits. Some 1.3% of all compounds tested hit in one or more screens of this group.

SMILES | eLon inh | GLD-1 TGE inh | Bcl-xL primary | MCL1 BIM primary | Keap1-Nrf2 PPI | LANA DNA inh | Bcl-xL conf | MCL1 inh confirm
O=[N+]([O-])c1ccc(NCc2ccccc2)c2nonc12 | . | 198.2* | 147.3* | 174.9* | . | . | 167.1* | 196.5*
Cc1cccc(N2C(=O)NC(=O)/C(=C/c3cc4c(cc3[N+](=O)[O-])OCO4)C2=O)c1 | 9.1 | 76.8* | 118.4* | 118.7* | ? | 3.4 | . | .
C[C@]12C=CC(=O)C=C1C=C[C@@H]1C2CC[C@]2(C)C(=O)CCC12 (some centres not stated) | -8.1 | 11.4 | 4.8 | 1.8 | -4.7 | 1.2 | . | .
CCc1cc2c(N3CCN(C)CC3)ncnc2s1 | -5.1 | -2.1 | 4.2 | -3.2 | 2.4 | 0.6 | . | .
CN(C)C(=O)Oc1ccc2nnc3ccnn3c2c1 | -13.1 | 11.6 | 30.6* | 28.9 | -3.1 | 1.6 | . | .
Cn1c(O)c(/C=C/C=Nc2ccccc2)c(=O)n(C)c1=S | i | -61.4 | 54.9* | -24.8 | -19.1 | -4.8 | . | .
CCN(CC)c1ccc(/C=C2/C(=O)NC(=O)N(CC3CCCO3)C2=O)cc1 (configuration not stated) | 2.9 | 29.6 | 52.3* | 50.3* | -18.5 | 7.4 | 15.8 | -24.1
O=[N+]([O-])c1ccc(N2CCCCCC2)c2ncccc12 | -16.7 | 3.0 | 0.6 | 3.8 | -1.6 | -0.6 | . | .
COC(=O)C1=C(c2ccc(-c3ccccc3)c(F)c2)C[C@@H]2CC[C@H]1N2C(=O)NC1CC1 | 0.5 | 1.0 | 4.5 | 9.0 | -1.0 | 1.1 | . | .
C=CC12CN(C)C3C4COC(CC41)C1(C(=O)Nc4ccccc41)C32 (configuration not stated) | -12.7 | . | . | . | . | . | . | .
O=S(=O)(c1cccc(C(F)(F)F)c1)N1Cc2ccccc2-n2nncc2C1 | 4.4 | . | . | . | . | . | . | .
C=C1C(O)[C@@H]2O[C@]3(CC[C@H](/C=C/C(C)[C@@H]4CC(C)=CC5(O[C@H](C[C@@](C)(O)C(=O)O)CCC5O)O4)O3)CC[C@H]2O[C@@H]1C(O)CC(C)[C@H]1OC2(CCCCO2)CCC1C (some centres not stated) | . | 5.6 | . | . | . | . | . | .
CC(=O)O[C@H]1CC[C@@]2(C)C(=CC(=O)C3C2CC[C@@]2(C)C3C[C@H](OC(C)=O)[C@@H]2OC(C)=O)C1 (some centres not stated) | -7.0 | -3.4 | . | . | -2.3 | -1.3 | . | .
Cc1ccc2c(c1Cl)NC(C(=O)O)C1CC(Sc3ccccc3[N+](=O)[O-])C(Cl)C21 (configuration not stated) | 11.1 | -8.1 | 26.7 | 59.0* | 1.4 | 3.1 | -22.4 | -31.9
CN1CCc2cc(O)cc3c2[C@H]1Cc1ccc(O)c(O)c1-3 | -6.1 | 5.0 | 28.5 | 48.1* | -0.2 | -1.7 | 53.7* | 54.1*
CCN(CC)C(=O)c1ccc2c(c1)C1C(Cl)C(Sc3ccccc3[N+](=O)[O-])CC1C(C(=O)O)N2 (configuration not stated) | 4.4 | 17.2 | 86.2* | 95.2* | 5.2 | 25.1 | 33.7* | 37.5
Cc1ccccc1NC(=O)Cc1nc(COC(=O)Cc2ccccc2)cs1 | -6.6 | 136.7* | 151.6* | + | -6.4 | 1.1 | 11.8 | 6.2
CC(C)(C)OC(=O)c1c(N)n(Cc2ccco2)c2nc3ccccc3nc12 | -14.0 | 48.1* | 53.5* | 40.8* | 0.6 | 1.1 | . | .
COC(=O)C1=C(c2ccc(S(C)(=O)=O)cc2)C[C@@H]2CC[C@H]1N2C(=O)NCc1cccc2ccccc12 | 2.7 | 2.2 | 0.6 | 9.1 | -9.1 | 0.0 | . | .
COC(=O)Cn1cc(/C=C2\C(=O)NC(=O)N(c3ccccc3)C2=O)c2ccccc21 | -30.3 | -7.2 | 3.6 | 135.0* | -5.9 | 13.4 | 72.5* | 93.6*
Cc1c2ccncc2c(C)c2c1[nH]c1ccccc12 | -1.1 | -0.2 | 66.2* | 88.2* | -2.8 | 1.0 | . | .
COc1ccc(C(SCC(NC(=O)OCc2ccccc2)C(=O)O)c2ccc(OC)cc2)cc1 (configuration not stated) | -17.1 | . | . | . | . | . | . | .
CCCCn1c(O)c(C(=O)/C=C/c2c[nH]c3ccccc23)c(=O)[nH]c1=O | -53.2 | 28.4 | -7.0 | 85.1* | -8.1 | 0.2 | -35.5 | -52.3
CCOC(=O)c1ccccc1C(=O)OCC | 7.5 | 43.3* | 62.7* | 73.5* | 6.4 | 15.5 | 59.8* | 72.3*
CN1CCc2nc(N)c(C#N)c(-c3ccccc3)c2C1 | 1.2 | 45.6* | 61.0* | 69.1* | -3.1 | 1.2 | 12.3 | 20.2
SMILES | eLon inh | GLD-1 TGE inh | Bcl-xL primary | MCL1 BIM primary | Keap1-Nrf2 PPI | LANA DNA inh | Bcl-xL conf | MCL1 inh confirm
c1ccc2c(c1)[nH]c1cnccc12 | -2.9 | 2.2 | 1.7 | 1.4 | -4.0 | 0.1 | . | .
CN1CCc2nc3sc(C#N)c(N)c3c(-c3cccs3)c2C1 | 0.7 | 3.9 | 20.4 | 22.4 | -4.1 | 6.0 | . | .
CN1C(=O)NC(=O)/C(=C\c2ccc([N+](=O)[O-])o2)C1=O | -9.2 | 22.9 | 38.8* | 39.3 | 6.0 | 19.3 | . | .
CCC(C)c1ccc(N2C(=O)NC(=O)/C(=C/c3cccn3CCOc3ccc(C)cc3)C2=O)cc1 (configuration not stated) | -13.0 | -14.8 | 80.4* | 112.5* | 0.0 | 0.9 | 42.4* | 52.5*
Clc1ccc(NC2=NCCCS2)cc1Cl | -1.8 | -3.6 | 4.9 | -0.6 | 4.2 | 3.5 | . | .
CN1C(=O)NC(=O)/C(=C/c2ccc([N+](=O)[O-])o2)C1=O | . | 5.5 | 30.2* | 27.4 | . | . | . | .
CCOc1ccc(N2C(=O)/C(=C/c3ccco3)C(=O)NC2=S)cc1 | -20.9 | -22.1 | -18.0 | -25.0 | -2.1 | 20.1 | . | .
CCN(CC)c1ccc(N=Cc2c(O)n(-c3ccc(OC)cc3)c(=O)[nH]c2=O)cc1 | -17.5 | -3.0 | 25.8 | 41.5* | -1.1 | 2.6 | 113.5* | 26.4
Cc1ccc(N2C(=O)NC(=O)/C(=C\c3cn(CC(=O)O)c4ccccc34)C2=O)cc1 | -42.0 | -18.1 | 3.5 | -12.2 | -12.5 | 2.2 | . | .
Cc1cccc(C)c1-n1nnnc1C(C1CC1)N1CCC2(CC1)C(=O)NCN2c1ccccc1 (configuration not stated) | -2.2 | . | . | . | . | . | . | .
O=C1NC(=O)N(CC2CCCO2)C(=O)/C1=C/c1cccs1 (configuration not stated) | 0.9 | -8.1 | 8.8 | 9.5 | 9.0 | 6.2 | . | .
